Reference: PubChem BioAssay (EPA / NIEHS)
Results filed as inconclusive are left out. Activity calls are given as the source filed them. Rule for the calls, unless noted: active = hit-call score of the fitted dose curve at least 0.9, where 1 is the maximum; inactive = score below 0.9.

Assays:
[1] = target: Paired box protein Pax-6 (Homo sapiens) (UniProt P26367); assay: ATG_Pax6_CIS: Attagene CIS-FACTORIAL HepG2 Assay for human Paired Box 6 (PAX6) (AID 2282956); settings: HepG2 CIS-FACTORIAL PAX6 reporter transcription, RNA readout; actives raise or lower the signal
How it was run: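 Transient MRTU transfection of HepG2 → compound exposure 24 h → TriZol RNA, oligo(dT) RT → PCR, 6-FAM primer extension, HpaI cut → capillary electrophoresis; activity fitted both directions against DMSO.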

[2] = ATG_PXRE_CIS: Attagene CIS-FACTORIAL HepG2 Assay for human Pregnane X Receptor Element (PXRE) (AID 2282957); settings: HepG2 Attagene CIS-FACTORIAL PXRE reporter, mRNA; actives raise or lower the signal
How it was run: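 Transfect HepG2 with MRTUs (cis promoter elements); dose chemical, incubate 24 h; isolate RNA, RT with oligo(dT), PCR, 6-FAM label, HpaI cut, CE. Gain/loss fit vs DMSO.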

[3] = ATG_PPRE_CIS: Attagene CIS-FACTORIAL HepG2 Assay for human Peroxisome Proliferator-activated Response Element (PPRE) (AID 2282958); settings: HepG2 PPRE cis-element reporter, Attagene transcription factor profiling; actives raise or lower the signal
How it was run: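 Cells are first transfected transiently with the multiplexed reporter library, then dosed for 24 h. Total RNA is reverse-transcribed, amplified, fluorescently end-labeled and HpaI-cut before capillary electrophoresis; activity is fitted bidirectionally against DMSO controls.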

[4] = ATG_RORE_CIS: Attagene CIS-FACTORIAL HepG2 Assay for human RAR-related Orphan Receptor Element (RORE) (AID 2282959); settings: HepG2 Attagene cis-factorial RORE reporter, mRNA; actives raise or lower the signal
How it was run: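 Cells were HepG2 carrying transfected cis-regulated reporter constructs, dosed for 24 hours. Total RNA was reverse-transcribed and reporter cDNA amplified, fluorescently labeled and sized by capillary electrophoresis. Activity was fitted bidirectionally relative to DMSO.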

[5] = ATG_Sox_CIS: Attagene CIS-FACTORIAL HepG2 Assay for human SRY-box transcription factor (SOX) (AID 2282960); settings: HepG2 Attagene cis-factorial SOX reporter, mRNA; actives raise or lower the signal
How it was run: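 Transient MRTU transfection of HepG2; 24 h compound incubation; TriZol RNA, oligo(dT) RT, PCR, 6-FAM primer extension, HpaI cut, CE. Bidirectional fit, DMSO = baseline.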

[6] = target: Transcription factor Sp1 (Homo sapiens) (UniProt P08047); assay: ATG_Sp1_CIS: Attagene CIS-FACTORIAL HepG2 Assay for human Specificity Protein 1 (Sp1) (AID 2282961); settings: HepG2 Sp1 cis-reporter transcription, actives raise or lower the signal
How it was run: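 Endogenous Sp1 activity was gauged in human liver HepG2 cells bearing transfected reporter units under a cis-regulating promoter. After 24 h dosing, reporter mRNA was quantified by RT-PCR with capillary electrophoresis, and activity fitted bidirectionally versus DMSO.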

[7] = ATG_SREBP_CIS: Attagene CIS-FACTORIAL HepG2 Assay for human Sterol Regulatory Element Binding (SREBP) (AID 2282962); settings: HepG2 Attagene cis-factorial SREBP reporter, mRNA; actives raise or lower the signal
How it was run: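 Transfected HepG2 (cis-regulated reporter library, endogenous TFs) → compound 24 h → total RNA → oligo(dT) RT → reporter-specific PCR → FAM primer extension, HpaI cut → CE fluorescence. Fit bidirectional vs DMSO.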

[8] = target: Signal transducer and activator of transcription 3 (Homo sapiens) (UniProt P40763); assay: ATG_STAT3_CIS: Attagene CIS-FACTORIAL HepG2 Assay for human Signal Transducer and Activator of Transcription 3 (STAT3) (AID 2282963); settings: HepG2, Attagene cis-factorial STAT3 reporter transcription; actives raise or lower the signal
How it was run: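 HepG2 cells transiently transfected with cis-element-driven multiple reporter transcription units; after 24 h chemical exposure, reporter mRNA measured by RT-PCR, 6-FAM primer-extension labelling, HpaI digestion and capillary electrophoresis. Bidirectional fitting versus DMSO baseline.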

[9] = ATG_TA_CIS: Attagene CIS-FACTORIAL HepG2 Assay for human TA Basal Promoter (AID 2282964); settings: HepG2 Attagene CIS-factorial TA basal promoter reporter; actives raise or lower the signal
How it was run: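 Cis-factorial format in HepG2: reporters report endogenous factors, not chimeric Gal4 fusions. After 24 h treatment, reporter transcripts were measured by RT-PCR-capillary electrophoresis fluorescence, analysed bidirectionally versus DMSO.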

[10] = ATG_TAL_CIS: Attagene CIS-FACTORIAL HepG2 Assay for human TAL Basal Promoter (AID 2282966); settings: HepG2 Attagene cis-factorial TAL promoter reporter; actives raise or lower the signal;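 note: background control endpoint measuring basal TAL promoter reporter mRNA not a specific factor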
How it was run: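 Fluorescence of labelled reporter cDNA fragments, resolved by capillary electrophoresis, gave the readout. Human HepG2 liver cells carried transiently transfected cis-element reporter units and were treated for 24 hours; activity was fitted bidirectionally against DMSO.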

[11] = ATG_TGFb_CIS: Attagene CIS-FACTORIAL HepG2 Assay for human Transforming Growth Factor (TGF) (AID 2282967); settings: HepG2 Attagene CIS TGFb reporter, mRNA transcription; actives raise or lower the signal
How it was run: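 Multiplexed cis-reporter HepG2 system, 24 h treatment; mRNA induction read by fluorescence after RT-PCR and CE; DMSO negative control, bidirectional curve fitting.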

[12] = ATG_VDRE_CIS: Attagene CIS-FACTORIAL HepG2 Assay for human Vitamin D Receptor Element (VDRE) (AID 2282968); settings: HepG2 VDRE cis-reporter transcription, actives raise or lower the signal
How it was run: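 HepG2 cells transiently transfected with cis-element reporter units, dosed 24 h; reporter mRNA measured by RT-PCR, 6-FAM labeling, HpaI digestion and capillary electrophoresis. Activity fitted bidirectionally against DMSO baseline.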

[13] = target: X-box-binding protein 1 (Homo sapiens) (UniProt P17861); assay: ATG_Xbp1_CIS: Attagene CIS-FACTORIAL HepG2 Assay for human X-box Binding Protein 1 (XBP1) (AID 2282972); settings: HepG2 XBP1 cis-element reporter, Attagene multiplex; actives raise or lower the signal
How it was run: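 HepG2, transient MRTU transfection (cis-promoter driven), 24 h compound exposure. Total RNA → oligo(dT) RT → PCR → 6-FAM labeling → HpaI cut → CE. Bidirectional fit vs DMSO.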

[14] = target: Bile acid receptor (Homo sapiens) (UniProt Q96RI1); assay: ATG_FXR_TRANS: Attagene TRANS-FACTORIAL HepG2 Assay for Farnesoid X Receptor (FXR) (AID 2282979; active = hit-call score of the fitted dose curve at least 0.9, where 1 is the maximum;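 note: hits raise reporter mRNA above DMSO so AC50 marks FXR activation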); settings: HepG2 Attagene TRANS FXR-GAL4 reporter transcription
How it was run: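 Transient transfection of HepG2 with multiplexed GAL4-UAS reporter units; exogenous FXR-GAL4 chimera. Dose 24 h → TriZol RNA → oligo(dT) RT → PCR, 6-FAM primer extension, HpaI cut → CE. Gain vs DMSO.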

[15] = ATG_TCF_b_cat_CIS: Attagene CIS-FACTORIAL HepG2 Assay for human T-Cell-Factor with beta-catenin (TCF/b-cat) (AID 2282965); settings: HepG2 TCF/beta-catenin cis-reporter transcription, actives raise or lower the signal
How it was run: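 HepG2 cells transiently transfected with multiple cis-promoter-regulated reporter transcription units, so endogenous transcription factor activity is measured. Reporter mRNA read 24 hours after dosing by RT-PCR, fluorescent labelling and capillary electrophoresis; bidirectional fitting against DMSO.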

[16] = target: Nuclear receptor subfamily 1 group I member 3 (Homo sapiens) (UniProt Q14994); assay: ATG_CAR_TRANS: Attagene TRANS-FACTORIAL HepG2 Assay for human Constitutive Androstane Receptor (CAR) (AID 2282969; active = hit-call score of the fitted dose curve at least 0.9, where 1 is the maximum;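 note: activators raise reporter mRNA above DMSO so AC50 marks induction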); settings: HepG2 Attagene TRANS-FACTORIAL CAR reporter
How it was run: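 HepG2 cells transiently transfected with multiplexed GAL4-UAS reporter units expressing chimeric NR-Gal4 proteins; compound exposure 24 h. Reporter mRNA measured by RT-PCR, 6-FAM labelling, HpaI digestion and capillary electrophoresis; gain-of-signal fitted against DMSO baseline.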

[17] = target: Steroid hormone receptor ERR1 (Homo sapiens) (UniProt P11474); assay: ATG_ERRa_TRANS: Attagene TRANS-FACTORIAL HepG2 Assay for human Estrogen-Related Receptor alpha (ERRa) (AID 2282971; active = hit-call score of the fitted dose curve at least 0.9, where 1 is the maximum); settings: HepG2 Attagene TRANS reporter, ERRa transactivation
How it was run: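 Reporter transcript induction was quantified by RT-PCR and capillary electrophoresis of FAM-labelled, HpaI-cut products after 24 h treatment of HepG2 cells carrying transiently transfected GAL4-UAS reporter units and an exogenous ERRa-Gal4 fusion; activity scored as increase over DMSO.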

[18] = ATG_M_19_TRANS: Attagene TRANS-FACTORIAL HepG2 Assay for M19 Transcription Factor (Internal Marker) (AID 2282974; active = hit-call score of the fitted dose curve at least 0.9, where 1 is the maximum); settings: HepG2 Attagene TRANS-FACTORIAL M19 internal marker reporter
How it was run: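 Cells: human HepG2, transiently transfected with multiplexed reporter transcription units. Exposure: 24 h. Detection: RT-PCR of reporter mRNA with capillary electrophoresis. Analysis: gain-of-signal vs DMSO.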

[19] = target: Glucocorticoid receptor (Homo sapiens) (UniProt P04150); assay: ATG_GR_TRANS: Attagene TRANS-FACTORIAL HepG2 Assay for human Glucocorticoid Receptor (GR) (AID 2282978; active = hit-call score of the fitted dose curve at least 0.9, where 1 is the maximum;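 note: activators score as hits since higher reporter transcript over DMSO is fitted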); settings: HepG2 Attagene TRANS GR reporter, mRNA transcription
How it was run: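 In this trans-factorial format, exogenous NR-GAL4 chimeric proteins in transfected HepG2 cells regulate GAL4-UAS reporter transcription. After 24 h treatment, reporter mRNA induction relative to DMSO is read by RT-PCR and capillary electrophoresis.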

[20] = target: Estrogen-related receptor gamma (Homo sapiens) (UniProt P62508); assay: ATG_ERRg_TRANS: Attagene TRANS-FACTORIAL HepG2 Assay for human Estrogen-Related Receptor gamma (ERRg) (AID 2282977; active = hit-call score of the fitted dose curve at least 0.9, where 1 is the maximum;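 note: hits increase reporter signal over DMSO so potencies reflect activators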); settings: HepG2 Attagene TRANS reporter, ERRg transactivation
How it was run: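 HepG2 cells transiently transfected with multiplexed GAL4-UAS reporter units and chimeric NR-Gal4 constructs were exposed to test chemicals for 24 h. Reporter mRNA was measured by RT-PCR, 6-FAM primer extension, HpaI digestion and capillary electrophoresis; gain-of-signal versus DMSO.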

Measured: AC50

Chain of Glucocorticoid receptor (Homo sapiens) (P04150 whole entry, looked up, the tested form may be a part): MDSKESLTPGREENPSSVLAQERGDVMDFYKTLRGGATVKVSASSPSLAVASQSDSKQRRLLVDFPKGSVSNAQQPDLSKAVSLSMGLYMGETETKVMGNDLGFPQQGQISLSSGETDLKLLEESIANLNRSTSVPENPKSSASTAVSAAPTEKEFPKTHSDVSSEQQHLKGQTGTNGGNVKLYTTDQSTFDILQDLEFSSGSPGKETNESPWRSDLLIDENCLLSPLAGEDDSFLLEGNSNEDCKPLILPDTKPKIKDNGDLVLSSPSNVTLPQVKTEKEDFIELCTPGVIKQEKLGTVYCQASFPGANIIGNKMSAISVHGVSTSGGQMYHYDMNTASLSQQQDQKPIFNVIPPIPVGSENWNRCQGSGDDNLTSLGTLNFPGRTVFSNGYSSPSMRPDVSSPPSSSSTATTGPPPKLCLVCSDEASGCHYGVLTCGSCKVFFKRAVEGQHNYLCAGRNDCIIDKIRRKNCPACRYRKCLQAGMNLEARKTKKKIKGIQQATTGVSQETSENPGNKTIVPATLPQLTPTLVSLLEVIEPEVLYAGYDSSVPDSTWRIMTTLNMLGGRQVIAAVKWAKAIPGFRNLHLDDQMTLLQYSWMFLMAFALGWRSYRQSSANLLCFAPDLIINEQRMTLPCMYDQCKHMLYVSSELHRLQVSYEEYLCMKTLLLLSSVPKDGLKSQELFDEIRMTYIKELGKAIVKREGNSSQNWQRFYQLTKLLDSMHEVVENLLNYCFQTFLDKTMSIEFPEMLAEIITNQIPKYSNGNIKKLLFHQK
Chain of Nuclear receptor subfamily 1 group I member 3 (Homo sapiens) (Q14994 whole entry, looked up, the tested form may be a part): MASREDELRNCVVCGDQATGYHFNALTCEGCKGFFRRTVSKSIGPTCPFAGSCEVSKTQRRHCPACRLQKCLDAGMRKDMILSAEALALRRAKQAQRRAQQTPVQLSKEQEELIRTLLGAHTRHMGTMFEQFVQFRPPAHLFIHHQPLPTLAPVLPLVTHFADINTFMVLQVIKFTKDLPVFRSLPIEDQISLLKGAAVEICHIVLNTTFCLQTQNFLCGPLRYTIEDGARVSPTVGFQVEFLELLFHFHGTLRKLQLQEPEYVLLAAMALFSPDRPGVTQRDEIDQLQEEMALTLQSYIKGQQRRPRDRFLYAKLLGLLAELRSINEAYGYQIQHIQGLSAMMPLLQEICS
Chain of Paired box protein Pax-6 (Homo sapiens) (P26367 whole entry, looked up): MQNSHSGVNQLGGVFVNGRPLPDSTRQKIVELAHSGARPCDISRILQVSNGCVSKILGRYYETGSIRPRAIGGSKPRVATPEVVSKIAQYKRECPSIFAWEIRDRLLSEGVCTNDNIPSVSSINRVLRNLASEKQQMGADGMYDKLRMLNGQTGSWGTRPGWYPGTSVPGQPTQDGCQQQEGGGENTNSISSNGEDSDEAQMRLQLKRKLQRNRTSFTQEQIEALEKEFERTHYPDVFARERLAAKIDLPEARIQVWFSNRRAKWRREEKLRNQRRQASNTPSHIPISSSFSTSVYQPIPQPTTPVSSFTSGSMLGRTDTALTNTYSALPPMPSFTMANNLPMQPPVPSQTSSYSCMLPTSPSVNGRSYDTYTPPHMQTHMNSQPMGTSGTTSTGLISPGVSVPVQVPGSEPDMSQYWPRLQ
Chain of Signal transducer and activator of transcription 3 (Homo sapiens) (P40763 whole entry, looked up): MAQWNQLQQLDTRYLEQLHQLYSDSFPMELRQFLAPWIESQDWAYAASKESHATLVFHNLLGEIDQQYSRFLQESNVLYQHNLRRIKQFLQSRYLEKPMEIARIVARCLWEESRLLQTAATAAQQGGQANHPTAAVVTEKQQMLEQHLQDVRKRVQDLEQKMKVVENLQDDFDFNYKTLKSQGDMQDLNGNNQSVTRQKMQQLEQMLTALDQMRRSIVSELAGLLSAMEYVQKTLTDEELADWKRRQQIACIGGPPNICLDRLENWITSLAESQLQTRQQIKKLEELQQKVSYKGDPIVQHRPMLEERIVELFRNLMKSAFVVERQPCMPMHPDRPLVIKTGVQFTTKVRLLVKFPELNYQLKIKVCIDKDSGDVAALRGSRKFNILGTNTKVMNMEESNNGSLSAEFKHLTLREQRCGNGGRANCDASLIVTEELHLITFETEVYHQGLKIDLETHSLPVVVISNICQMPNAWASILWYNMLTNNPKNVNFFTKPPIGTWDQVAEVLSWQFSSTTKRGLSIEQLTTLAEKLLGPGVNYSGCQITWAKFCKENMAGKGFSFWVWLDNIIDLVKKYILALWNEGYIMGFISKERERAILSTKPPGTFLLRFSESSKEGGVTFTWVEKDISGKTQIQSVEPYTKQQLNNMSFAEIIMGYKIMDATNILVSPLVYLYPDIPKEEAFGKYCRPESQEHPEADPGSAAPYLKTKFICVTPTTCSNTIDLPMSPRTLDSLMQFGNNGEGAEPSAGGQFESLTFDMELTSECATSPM
Chain of Transcription factor Sp1 (Homo sapiens) (P08047 whole entry, looked up): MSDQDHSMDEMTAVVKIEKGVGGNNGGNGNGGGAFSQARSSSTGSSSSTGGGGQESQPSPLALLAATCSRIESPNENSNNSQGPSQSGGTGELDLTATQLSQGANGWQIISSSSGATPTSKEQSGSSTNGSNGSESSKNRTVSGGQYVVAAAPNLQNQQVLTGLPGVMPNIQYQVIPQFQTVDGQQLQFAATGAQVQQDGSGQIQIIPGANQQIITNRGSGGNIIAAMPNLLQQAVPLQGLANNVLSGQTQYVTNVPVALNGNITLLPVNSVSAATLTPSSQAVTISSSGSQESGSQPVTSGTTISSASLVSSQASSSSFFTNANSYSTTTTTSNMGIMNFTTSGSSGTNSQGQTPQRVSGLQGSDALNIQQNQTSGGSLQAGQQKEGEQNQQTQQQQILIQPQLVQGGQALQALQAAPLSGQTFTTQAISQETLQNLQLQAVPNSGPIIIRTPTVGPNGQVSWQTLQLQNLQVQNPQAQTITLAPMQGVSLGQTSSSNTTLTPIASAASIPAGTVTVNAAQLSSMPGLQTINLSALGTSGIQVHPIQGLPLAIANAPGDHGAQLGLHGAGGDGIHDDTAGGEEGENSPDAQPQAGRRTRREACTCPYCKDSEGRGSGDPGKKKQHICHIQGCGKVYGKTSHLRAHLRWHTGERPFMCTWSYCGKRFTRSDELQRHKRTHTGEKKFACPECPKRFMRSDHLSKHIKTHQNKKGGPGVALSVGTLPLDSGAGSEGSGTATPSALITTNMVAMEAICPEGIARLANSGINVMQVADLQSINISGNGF
Chain of X-box-binding protein 1 (Homo sapiens) (P17861 whole entry, looked up): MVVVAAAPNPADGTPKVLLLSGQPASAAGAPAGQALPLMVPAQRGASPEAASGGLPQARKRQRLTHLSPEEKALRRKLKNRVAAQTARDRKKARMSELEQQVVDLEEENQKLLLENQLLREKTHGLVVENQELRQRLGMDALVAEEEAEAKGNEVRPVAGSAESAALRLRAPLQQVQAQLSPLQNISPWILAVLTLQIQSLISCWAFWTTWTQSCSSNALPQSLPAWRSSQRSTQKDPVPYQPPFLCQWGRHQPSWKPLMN
Chain of Bile acid receptor (Homo sapiens) (Q96RI1 whole entry, looked up, the tested form may be a part): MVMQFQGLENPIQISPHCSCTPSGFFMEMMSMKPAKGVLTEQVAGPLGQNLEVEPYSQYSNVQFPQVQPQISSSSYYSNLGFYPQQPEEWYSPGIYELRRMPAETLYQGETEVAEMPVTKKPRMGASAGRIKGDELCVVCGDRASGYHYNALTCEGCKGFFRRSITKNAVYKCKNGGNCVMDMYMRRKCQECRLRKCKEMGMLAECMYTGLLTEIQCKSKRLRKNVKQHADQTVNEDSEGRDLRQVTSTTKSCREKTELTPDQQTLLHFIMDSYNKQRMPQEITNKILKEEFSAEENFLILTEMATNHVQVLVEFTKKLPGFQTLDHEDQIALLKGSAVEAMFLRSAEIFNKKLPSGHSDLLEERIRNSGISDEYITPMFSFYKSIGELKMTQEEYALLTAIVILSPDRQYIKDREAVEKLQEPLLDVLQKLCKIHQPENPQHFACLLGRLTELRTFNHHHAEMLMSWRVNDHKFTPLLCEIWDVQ
Chain of Steroid hormone receptor ERR1 (Homo sapiens) (P11474 whole entry, looked up, the tested form may be a part): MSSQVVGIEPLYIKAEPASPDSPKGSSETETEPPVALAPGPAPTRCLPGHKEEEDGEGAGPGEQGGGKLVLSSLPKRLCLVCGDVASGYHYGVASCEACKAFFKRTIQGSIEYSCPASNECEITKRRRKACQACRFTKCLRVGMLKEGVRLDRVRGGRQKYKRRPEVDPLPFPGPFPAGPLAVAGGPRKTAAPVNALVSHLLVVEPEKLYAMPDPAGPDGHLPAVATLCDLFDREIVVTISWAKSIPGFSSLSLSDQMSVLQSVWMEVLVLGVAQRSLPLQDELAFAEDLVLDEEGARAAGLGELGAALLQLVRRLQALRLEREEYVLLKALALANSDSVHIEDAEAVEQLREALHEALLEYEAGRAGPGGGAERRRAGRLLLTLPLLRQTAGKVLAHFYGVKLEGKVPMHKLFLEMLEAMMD
Chain of Estrogen-related receptor gamma (Homo sapiens) (P62508 whole entry, looked up, the tested form may be a part): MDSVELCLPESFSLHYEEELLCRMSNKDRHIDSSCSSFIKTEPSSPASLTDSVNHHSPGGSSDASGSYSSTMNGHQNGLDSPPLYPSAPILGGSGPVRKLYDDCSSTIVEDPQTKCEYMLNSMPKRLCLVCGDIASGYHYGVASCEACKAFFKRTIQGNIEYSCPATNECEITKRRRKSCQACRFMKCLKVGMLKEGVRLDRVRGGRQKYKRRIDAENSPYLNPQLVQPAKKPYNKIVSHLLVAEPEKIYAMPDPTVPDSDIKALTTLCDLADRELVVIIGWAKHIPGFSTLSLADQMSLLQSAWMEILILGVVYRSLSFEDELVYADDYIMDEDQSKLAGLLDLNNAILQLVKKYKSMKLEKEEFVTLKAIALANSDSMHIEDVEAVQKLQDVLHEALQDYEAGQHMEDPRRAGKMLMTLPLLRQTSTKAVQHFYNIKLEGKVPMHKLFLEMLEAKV

CC1(C)C(=O)N(Br)C(=O)N1Br
not listed: [15] | [16] | [17] | [18] | [19] | [20]
inactive: all other assays above

Cc1ccc(C)c(O)c1
not listed: [4] | [14] | [17] | [18] | [19] | [20]
inactive: all other assays above

CC/C(=C\C(=N/O)C(N)=O)C(C)[N+](=O)[O-] (stereo not given)
active: [15] 100 µM
not listed: [14] | [16] | [20]
inactive: all other assays above

Cn1c(=O)cc(Oc2ccc(F)cc2F)c2cnc(NCC(C)(C)O)nc21
active: [15] 56.9 µM
not listed: [16] | [17] | [20]
inactive: all other assays above

CCn1nc(Cc2ccccc2)cc1C1CCN(C[C@H]2C[C@H](N(C)[C@@H](C(=O)O)C(C)C)C[C@@H]2c2cccc(F)c2)CC1
active: [7] 26.9 µM | [15] 100 µM
not listed: [14] | [16] | [17] | [19] | [20]
inactive: all other assays above

Cn1cnc([N+](=O)[O-])c1Sc1ncnc2nc[nH]c12
not listed: [12] | [14] | [17] | [18] | [20]
inactive: all other assays above

On1ccccc1=S
not listed: [14] | [16] | [17] | [18] | [19]
inactive: all other assays above

CC(O)CN(CCN(CC(C)O)CC(C)O)CC(C)O (stereo not given)
not listed: [14] | [16] | [17] | [20]
inactive: all other assays above

CC(C)=CCCC(C)=CC=O
active: [2] 4.7 µM | [5] 167 µM | [15] 157 µM | [12] 22.2 µM
not listed: [14] | [16] | [17] | [18] | [20]
inactive: all other assays above

CC(=O)c1ccc2c(c1)[C@H](NC(=O)c1ccc(F)cc1)[C@@H](O)C(C)(C)O2
active: [2] 12.4 µM | [3] 1.87 µM
not listed: [14] | [15] | [17] | [18] | [20]
inactive: all other assays above

Oc1ccc2c(c1)-c1ccccc1C2
inactive: [2] | [7] | [8] | [10] | [11] | [19] | [14]
active: [1] 33.5 µM | [3] 46.4 µM | [4] 24.7 µM | [5] 54.2 µM | [6] 11.9 µM | [9] 37.2 µM | [15] 3.93 µM | [12] 28.8 µM | [13] 57.7 µM

CCCCCCCCCCCCc1ccccc1
not listed: [4] | [14] | [17] | [18] | [19]
inactive: all other assays above

CCNc1ccccc1
active: [2] 35.5 µM
not listed: [14] | [17] | [18] | [19] | [20]
inactive: all other assays above

Cc1c(-c2cccnc2)c2ccccc2n1CCCCC(=O)O
active: [3] 5.71 µM
not listed: [4] | [17] | [19] | [20]
inactive: all other assays above

CCCN(C1CCN(C(=O)C2CCNCC2)CC1)[C@@H]1CCc2ccc(OC)cc2C1
active: [2] 100 µM | [6] 177 µM | [13] 153 µM
not listed: [14] | [15] | [16] | [20]
inactive: all other assays above

O=c1n(CC2CO2)c(=O)n(CC2CO2)c(=O)n1CC1CO1 (stereo not given)
active: [1] 59.6 µM | [2] 21.3 µM | [4] 65.3 µM | [5] 65.2 µM | [6] 17.1 µM | [12] 100 µM | [13] 74.9 µM
inactive: [3] | [7] | [8] | [9] | [10] | [11] | [16]
